The Inhibition is the percentage by which the read-out fell short of the control.

What all share (assay type): functional
Test [1] concerns Plasmodium falciparum. As to the kind of experiment: GSK_TCMDC: Inhibition of Plasmodium falciparum 3D7 in whole red blood cells, using parasite LDH activity as an index of growth. Test compounds present at 2uM.
Test [2] relates to Plasmodium falciparum. The test is described as follows: GSK_TCMDC: Inhibition of Plasmodium falciparum Dd2 in whole red blood cells, using parasite LDH activity as an index of growth. Test compounds present at 2uM.
Another test deals with HepG2. As to the kind of experiment: GSK_TCMDC: Percent inhibition of human HepG2 cell line. Test compounds present at 10uM.

`Cc1cc(NC(=O)Nc2ccc(Cl)cc2F)c2ccccc2n1`: the results for the Inhibition in the test on Plasmodium falciparum [1], in the test on Plasmodium falciparum [2] and in the test with HepG2 were 100%, 71% and 10%, respectively.
Consider `O=C(NC1CCC(N2CCC(Cc3ccc(F)cc3)CC2)CC1)c1cc2ccccc2[nH]1` (configuration not stated), for which the Inhibition in the test on Plasmodium falciparum [1] was found to be 98%; in the test with Plasmodium falciparum [2], 39%; with HepG2 it was 60%.
For `NC1CCCN(Cc2cccc(-c3ccc(-c4nc5cc(F)ccc5[nH]4)cc3)c2)C1.O=C(O)C(F)(F)F` (configuration not stated), the Inhibition in the test with Plasmodium falciparum [1] was determined as 100%; with Plasmodium falciparum [2], 99%; with HepG2 it was 40%.
`OC(CN(Cc1ccccc1)Cc1ccccc1)Cn1c2ccc(Cl)cc2c2cc(Cl)ccc21` (configuration not stated): the Inhibition in the test with Plasmodium falciparum [1] stood at 89%; in the test with Plasmodium falciparum [2], 95%; in the test with HepG2, 5%.
Take `CC(Nc1nc(Nc2ccc(F)cc2)nc(SCC(N)=O)n1)c1ccccc1` (configuration not stated): the Inhibition in the test on Plasmodium falciparum [1] is recorded as 90%; in the test on Plasmodium falciparum [2], 87%; in the test on HepG2 it was 14%.
Consider `CO/C(=C\C=C\c1cc2cc(Cl)ccc2[nH]1)C(=O)NCCCN1CCN(c2cc(Cl)ccc2OC)CC1`, for which the Inhibition in the test with Plasmodium falciparum [1] worked out at 97%; in the test on Plasmodium falciparum [2], 21%; in the test with HepG2, 41%.
In the same order, the values of `COc1cc2nc(-c3ccc(Br)cc3)cc(N)c2cc1OC` are 98%, 69% and 90%.
Taken in the same sequence, the figures for `C=CCn1c(C)cc(C(=O)COc2ccc(S(=O)(=O)N3CCOCC3)cc2[N+](=O)[O-])c1C` were 94%, 5% and 0%.
Consider `COc1cc2c(c(Cl)c1OC)CCN(C(=O)C(F)(F)F)CC2c1ccccc1` (configuration not stated), for which the Inhibition in the test on Plasmodium falciparum [1] came to 100%; in the test with Plasmodium falciparum [2], 100%; with HepG2, 7%.
`COc1ccc(NC(=O)[C@H](CC(C)C)Nc2cc(C)nc(NCCc3ccccc3OC)n2)cc1.O=C(O)C(F)(F)F`: the Inhibition in the test on Plasmodium falciparum [1] is on record as 99%; in the test with Plasmodium falciparum [2], 68%; in the test with HepG2, 9%.
In the same order, the values of `O=C(NCCCCCN1CCC(c2c[nH]c3ccccc23)CC1)c1ccc(-c2cccnc2)cc1` are 89%, 10% and 29%.
Taken in the same sequence, the figures for `COc1cccc2cc(C(=O)N[C@@H](CC(C)C)C(=O)N[C@H](/C=N/NC(=O)OC(C)(C)C)CC(=O)OC(C)(C)C)oc12` were 85%, 57% and 4%.
Taken in the same sequence, the figures for `Cc1[nH]c2ccccc2c1CC1CCN(CC2CCN(C(=O)/C=C/c3ccc(Cl)c(Cl)c3)CC2)CC1` were 92%, 14% and 34%.
Consider `CN1CCC(Oc2cc(NC(=O)Nc3ccc(-c4ccncc4)c(Cl)c3)ccc2Cl)CC1`, for which the Inhibition is on record as 99% in the test on Plasmodium falciparum [1], 100% in the test on Plasmodium falciparum [2] and 23% with HepG2.
In the same order, the values of `Cn1cc(CCNc2ccnc(NCCc3coc4ccccc34)n2)c2ccccc21` are 87%, 28% and 26%.
On to `COCCN(C(=O)Cc1cccs1)C(C(=O)NCc1ccc(OC)cc1)c1ccc(C(C)C)cc1` (configuration not stated), for which the figures for the Inhibition in the test on Plasmodium falciparum [1], in the test on Plasmodium falciparum [2] and with HepG2 were 96%, 59% and 0%, respectively.
In the same order, the values of `COc1ccc2nccc([C@@H](O)CN3CCC(NC(=O)Cc4cccc5c(Br)cccc45)CC3)c2c1` are 99%, 34% and 15%.
Taken in the same sequence, the figures for `CCOc1cc(CC)ccc1C1CCN(CCN2CCC(CNC(=O)c3ccc(-c4ccc(C#N)cc4)cc3)CC2)CC1` were 89%, 100% and 53%.
Taken in the same sequence, the figures for `COc1ccc(OC)c(Cc2cnc3nc(N)[nH]c(=O)c3c2C)c1` were 98%, 4% and 62%.
In the case of `O=C(NCCN1CCCC1)N1CCCN(c2ncnc3cc(-c4ccc(F)cc4)sc23)CC1.O=C(O)C(F)(F)F`, the Inhibition in the test with Plasmodium falciparum [1] is 81%; in the test on Plasmodium falciparum [2], 19%; with HepG2, 5%.
Taken in the same sequence, the figures for `CCn1cc(-c2nc(-c3cc(OC)cc(OC)c3)no2)c(=O)c2ccccc21` were 89%, 77% and 0%.
`COc1cccc(Cc2c(C)nc3nc(N)nc(N)c3c2C)c1.Cl`: the Inhibition is 95% in the test on Plasmodium falciparum [1], 1% in the test with Plasmodium falciparum [2] and 65% in the test with HepG2.
Turning to `CCCc1cc(NCc2ccncc2)nc(Nc2ccc(F)cc2)n1`, the Inhibition was found to be 90% in the test with Plasmodium falciparum [1], 6% with Plasmodium falciparum [2] and 9% in the test with HepG2.
With `COc1ccc2nccc([C@@H](O)CN3CCC(NCc4cc5c(F)ccc(F)c5[nH]4)CC3)c2n1.CS(=O)(=O)O`, the results for the Inhibition in the test on Plasmodium falciparum [1], in the test on Plasmodium falciparum [2] and in the test with HepG2 were 100%, 76% and 22%, respectively.
In the case of `COc1ccccc1Oc1c(N(C)S(=O)(=O)c2ccc(C(C)C)cc2)nc(C(F)(F)F)nc1N(C)S(=O)(=O)c1ccc(C(C)C)cc1`, the Inhibition in the test on Plasmodium falciparum [1] is reported as 94%; with Plasmodium falciparum [2] it was 98%; in the test on HepG2 it was 4%.
With `O=c1nc(C=Cc2ccc(Br)cc2)oc2ccccc12`, the Inhibition in the test with Plasmodium falciparum [1] came to 97%; in the test on Plasmodium falciparum [2] it was 66%; with HepG2 it was 0%.
As to `CCCCCCNCCOc1ccc(-c2nc(-c3ccccc3)c(-c3ccccc3)[nH]2)cc1`, the Inhibition was 98% in the test on Plasmodium falciparum [1], 39% in the test with Plasmodium falciparum [2] and 14% in the test with HepG2.
Taken in the same sequence, the figures for `Br.CCCC1N=C(N)N=C(N)N1c1ccc(C)cc1` (configuration not stated) were 94%, 2% and 1%.
For the compound `Cc1ccc2nc(C)cc(N/N=C/c3cccc([N+](=O)[O-])c3)c2c1`, the Inhibition in the test with Plasmodium falciparum [1] was determined as 100%; in the test with Plasmodium falciparum [2], 99%; in the test on HepG2 it was 0%.

These data come from ChEMBL document CHEMBL1157539, “Thousands of chemical starting points for antimalarial lead identification” (Nature, 2010).
